From PubChem
A selection: hits, their analogues and other compounds. The true share with any hit is near 2.7%.
MPTP block: mitochondrial permeability transition pore inhibitors, primary screen, biochemical, isolated mouse mitochondria, absorbance; AID 602449, 2012; inhibition, % at 10 µM; 1.4% of 360,000 active; Ca2+ swelling absorbance, 30 min;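 active = inhibition of 50% or more, scaled per plate between neutral and stimulator controls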;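 note: 0% = DMSO wells given calcium and 100% = 1 mM EGTA wells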
aDG glyco act: activators of alpha-DG glycosylation, primary screen, uHTS, Pro5-aDG cells, AlphaScreen; 0.22% of 360,000 active; activation, % at 10 µM; alpha-DG glycosylation AlphaScreen (IIH6); 0% Pro5, 100% B10-LARGE cell signal;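 active = activation of at least 8% versus controls, or a plate z-score of at least 8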;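 note: Pro5 are CHO cells carrying HIG-tagged alpha-DG that lacks glycosylation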
NadD block: inhibitors of S. aureus NadD, primary screen, biochemical, colorimetric, uHTS | Nicotinate-nucleotide adenylyltransferase NadD (Staphylococcus aureus N315) | purified NadD enzyme, colorimetric absorbance read-out | inhibition, % at 20 µM | 0.78% of 360,000 active | AID 602399, 2012; in the data active = inhibition above about 26%
TAG inh: inhibitors of triacylglycerol accumulation, primary screen, cell-based, uHTS, fluorescence, H9c2; H9c2 cells, Nile Red lipid (TAG) fluorescence; cells loaded with 200 µM oleic acid; inhibition, % at 12.5 µM; 0.66% of 230,000 active;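 active = pattern-corrected inhibition of lipid staining of at least 50% with the nuclear-stain viability signal not falling by more than 50%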;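 note: 0% = DMSO wells and 100% = triacsin C control wells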
MPTP counter: fluorescence retest of MPTP screen hits in isolated mitochondria, single concentration | shares compounds with MPTP block | membrane potential, Rhodamine 123 fluorescence | AID 624504, 2012 | 78% of 5,000 active | inhibition, % at 10 µM; in the data active = inhibition above about 22%;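 note: 0% = DMSO vehicle and 100% = positive control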
MPTP abs DR: mitochondrial permeability transition pore inhibitors, dose response, biochemical, absorbance, uHTS hits | shares compounds with MPTP block | isolated mitochondria swelling | IC50, µM | 58% of 780 active | AID 651561, 2012; in the data active = IC50 below about 20 µM
MPTP counter DR: fluorescent counter-screen in isolated mitochondria, dose response, counter-screen for MPTP inhibitor project, biochemical, fluorescence, uHTS hits; shares compounds with MPTP block; isolated mitochondria counterscreen, fluorescence read-out; IC50, µM; 49% of 780 active; AID 651564, 2012; in the data active = IC50 below about 80 µM
aDG conf: alpha-DG glycosylation enhancers, retest, confirmation, single concentration, Pro5-aDG cells. shares compounds with aDG glyco act. IIH6 AlphaLISA; scaled to LARGE-overexpressing B10 cells as 100%. activation, % at 10 µM (by protocol). 17% of 600 active;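 active = activation of at least 7% in one or more replicates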;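 note: cells exposed to compound for two days before detection; 0% = DMSO-treated Pro5 cells and 100% = DMSO-treated B10-LARGE cells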
H9c2 TAG conf: triacylglycerol accumulation inhibitors, retest, confirmation, cell-based, single concentration, Nile Red fluorescence, H9c2 | H9c2 lipid accumulation; cells loaded with 200 µM oleic acid | AID 651629, 2012 | shares compounds with TAG inh | inhibition, % at 12.5 µM | 71% of 990 active;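 active = mean inhibition across replicates of 40% or more; inactive = mean inhibition below 40%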;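 note: plate controls were DMSO only wells for no effect and Triacsin C treated wells for full effect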
Numbers without * were called inactive; . = no result given.

SMILES	MPTP block	aDG glyco act	NadD block	TAG inh	aDG conf	others
C[C@@H]1CN([C@@H](C)CO)C(=O)CCCn2nncc2CO[C@@H]1CN(C)C(=O)Nc1ccc(C(C)(C)C)cc1	1	14*	-1	-3	-1
CC(=O)Nc1ccc2nc(NC(=O)c3ccc([N+](=O)[O-])o3)sc2c1	3	0	1	.	.
CCOC(=O)c1cnc(SCC(=O)Nc2cc(OC)ccc2OC)nc1N	86*	6.7*	-3	-27	0	MPTP counter=69*
CSc1ncc2[nH]c(C(O)c3ccccc3)nc2n1 (configuration not stated)	-1	1	7	-24	.
N=c1n(CCO)c2ccccc2n1CCOc1ccc(Cl)cc1Cl	87*	0	-1	91*	.	MPTP counter=-4;MPTP abs DR=4*;MPTP counter DR=29*;H9c2 TAG conf=64*
CCc1ccc(S(=O)(=O)NCc2ccc(C(=O)NCCN(Cc3ccccc3)C(C)C)cc2)cc1	97*	4.5*	-1	-3	2	MPTP counter=93*
CCCN(CC(=O)Nc1cc(Cl)cc(Cl)c1)CC(=O)Nc1ccc(F)c(F)c1F	57*	5.9*	-1	.	0	MPTP counter=59*
COc1cc(-c2nc3ccccc3nc2-c2ccc(O)c(OC)c2)ccc1O	0	0	-2	.	.
O=C(Nc1nc(-c2ccccc2)cs1)C1CCCN(S(=O)(=O)c2ccccc2)C1 (configuration not stated)	7	1	12	.	.
CN(C)CC(O)c1ccc(C=Cc2ccc(Cl)cc2)cc1 (configuration not stated)	97*	0	-7	73*	.	MPTP counter=-11;MPTP abs DR=17*;MPTP counter DR=>80;H9c2 TAG conf=44*
Cc1ccc(F)cc1CNC(=O)c1cc(COc2ccc3ncccc3c2)on1	95*	8.7*	-1	.	3	MPTP counter=105*
CCOC(=O)c1ccc(NC(=O)COc2ccccc2CNCCc2ccccc2)cc1	16	5.8*	0	44	3
NC(CCc1ccccc1)c1csc(Nc2ccc(C(=O)c3ccccc3)cc2)n1 (configuration not stated)	9	8.0*	11	17	3
COc1ccccc1NS(=O)(=O)c1cc([N+](=O)[O-])ccc1N/N=C/c1c[nH]c2ccccc12	3	0	26	-8	.
COC(=O)C1=NN(C(C)(C)CC(C)=O)C2C(=O)N(C3CCCCC3)C(=O)C12 (configuration not stated)	0	3.1*	-4	-6	-1
Clc1cccc(Nc2nc(-c3ccncc3)nc3ccccc23)c1	69*	0	-8	67*	.	MPTP counter=83*;H9c2 TAG conf=52*
CC(=O)N1CCN(c2ccc(NC(=O)C(c3ccccc3)c3ccccc3)cc2)CC1	0	0	1	-6	.
CCC(=O)NC(c1cc(Cl)c2ccccc2c1O)C1CC1 (configuration not stated)	2	2	-10	-17	.
COc1cc(-c2ccc(NC(=O)CN3CCC(C)CC3)c(OC)c2)ccc1NC(=O)CN1CCC(C)CC1	6	18*	-3	.	4.0*
Cn1c(SCC(=O)N2CCCc3ccccc32)nnc1-c1ccccc1	-1	3.7*	3	.	0
O=C(c1cc(COc2ccccc2)on1)N1CCCC(CN2CCOCC2)C1 (configuration not stated)	-1	0	-6	.	.
CCOc1cc(C(=O)Nc2ccc(F)cc2)cc(Br)c1OC	67*	0	-2	.	.	MPTP counter=79*
CCc1nc2ccc(C(=O)NCCCN3CCN(c4ccc(F)cc4)CC3)cc2nc1CC	-1	0	-5	.	.
COCCNc1nc(NCc2ccc(C(C)C)cc2)c2sccc2n1	38	7.3*	-1	-4	3
CCC[C@@H](CN[C@@H](CNC)[C@H](C)CC)NCC1CCC(C(C)(C)C)CC1 (some centres not stated)	94*	2	-4	127*	.	MPTP counter=-22;MPTP abs DR=5.3*;H9c2 TAG conf=89*
SMILES	MPTP block	aDG glyco act	NadD block	TAG inh	aDG conf	others
COc1ccc(Nc2ncnc3sc(-c4ccccc4)cc23)cc1	71*	0	6	.	.	MPTP counter=61*
Cc1ccc2c(=O)n3c(nc2c1)C(Cc1ccc(O)cc1)NC(=O)c1cc2ccccc2cc1-3 (configuration not stated)	-2	-1	10	53*	.	H9c2 TAG conf=67*
CCC(C)NCC(=O)Nc1ccc(-c2nc3cc(NC(=O)CNC(C)CC)ccc3o2)cc1 (configuration not stated)	74*	0	-8	53*	.	MPTP counter=-5;MPTP abs DR=16*;MPTP counter DR=36*;H9c2 TAG conf=31
Cn1nnnc1Sc1ncnc2scc(-c3ccc(C#N)cc3)c12	0	0	-1	64	.
Cc1ccc(Nc2nc(OC(C(F)(F)F)C(F)(F)F)nc(N3CCOCC3)n2)cc1	72*	1	-5	100*	.	MPTP counter=1;MPTP abs DR=>100;MPTP counter DR=>80;H9c2 TAG conf=93*
OCCN1CCN(CC(O)COc2ccc(C34CC5CC(CC(C5)C3)C4)cc2)CC1 (configuration not stated)	91*	0	-3	63*	.	MPTP counter=-9;MPTP abs DR=4.1*;MPTP counter DR=55*;H9c2 TAG conf=37
CC(=O)Oc1ccc(S(=O)(=O)c2ccc(OC(C)=O)cc2)cc1	3	0	0	65*	.	H9c2 TAG conf=2
Cc1ccc(-c2cc(-c3ccccc3)c3c(N)c(S(C)(=O)=O)sc3n2)cc1	1	0	26	47	.
C=CCN1C(=O)c2ccc(C(=O)N(C)CC(=O)Nc3ccccc3C(F)(F)F)cc2C1=O	-1	0	0	6	.
Cc1cc(C)c(S(=O)(=O)c2cccc(C)c2C)c(=O)[nH]1	-2	0	-3	.	.
NC(N)=Nc1ccc(C=C2C=Cc3ccccc32)cc1	58*	0	2	60*	.	MPTP counter=-6;MPTP abs DR=3.7*;MPTP counter DR=31*;H9c2 TAG conf=61*
Cc1cc(C)cc(Cn2c3ccc(NC(=O)NCc4ccc(F)cc4)cc3c(=O)n2C)c1	0	0	0	-30	.
CC(C)COC(=O)N(C)C[C@@H]1OCc2cnnn2CCCC(=O)N([C@H](C)CO)C[C@@H]1C	0	7.2*	3	11	0
COCCCn1c(SCC(=O)Nc2ccc(NC(=O)c3ccco3)c(OC)c2)nc2ccccc2c1=O	1	0	-9	62*	.	H9c2 TAG conf=38
COc1ccc(OC)c(NC(=O)N[C@@H](Cc2ccccc2)C(=O)O)c1	0	5.9*	-5	.	0
CN1CCc2c(OCC(=O)N3CCC(Cc4ccccc4)CC3)cccc2C1=O	82*	1	1	-23	.	MPTP counter=49*
O=C(CCCn1c(=S)[nH]c2cc3c(cc2c1=O)OCO3)N1CCN(c2ccccc2)CC1	4	0	14	-5	.
